The target in one experiment is Solute carrier family 2, facilitated glucose transporter member 1 (Homo sapiens) (UniProt P11166). In words: ST_JUDE_LEISH: Cytotoxicity at 2uM final concentration against transgenic Leishmania Mexicana promastigotes LmGLUT1 that are glucose transport deficient and complemented with the human glucose transporter GLUT1. Activity is measured by DNA content using SYBR green in vitro. In kind it is functional.
Sequence of Solute carrier family 2, facilitated glucose transporter member 1 (Homo sapiens) (P11166 whole entry): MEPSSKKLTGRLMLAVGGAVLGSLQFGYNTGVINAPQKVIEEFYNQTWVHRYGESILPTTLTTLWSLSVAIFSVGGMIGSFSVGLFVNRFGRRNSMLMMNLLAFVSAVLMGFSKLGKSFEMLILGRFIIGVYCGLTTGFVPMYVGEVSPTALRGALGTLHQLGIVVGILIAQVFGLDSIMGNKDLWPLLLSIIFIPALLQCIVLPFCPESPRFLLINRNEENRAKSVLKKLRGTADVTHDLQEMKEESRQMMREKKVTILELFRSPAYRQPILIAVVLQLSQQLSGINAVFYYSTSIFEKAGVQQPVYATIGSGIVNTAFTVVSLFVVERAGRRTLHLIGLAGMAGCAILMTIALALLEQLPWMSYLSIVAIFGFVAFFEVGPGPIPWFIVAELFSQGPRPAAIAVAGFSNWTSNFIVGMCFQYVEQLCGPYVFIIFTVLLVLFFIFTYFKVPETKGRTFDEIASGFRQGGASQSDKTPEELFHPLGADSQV
On to `COc1ccc(CCN(C)CCOc2ccc(NC(=O)c3cccc4c(=O)c5cc(SC)ccc5[nH]c34)cc2)cc1OC`, for which the inhibition was determined as 9.29%.

As for `COc1ccc(NC(=O)Nc2ccc(C)c(-c3ccc(C(=O)Nc4ccncc4)cc3)c2)cc1`, the inhibition came out at 1.53%.

On to `CCCC(=O)Nc1ccc(OCCCCN(Cc2ccccc2C(F)(F)F)c2ccc(C(F)(F)F)c(C#N)c2)cc1`, for which the inhibition was 6.19%.

`Cc1c(CNCCCNc2cc(=O)c3ccccc3[nH]2)sc(C(F)=C(F)F)c1Br`: the inhibition is 6.84%.

Regarding `CS(=O)(=O)NCCCNCc1ccc(-c2cccc(-c3nc4cc(C(F)(F)F)ccc4[nH]3)c2)cc1`, the inhibition turned out to be 5.19%.

Take `CCCN1CCN(CCCCNc2c3ccccc3nc3ccccc23)CC1`: the inhibition turned out to be 51.5%.

Consider `Cc1oc(-c2ccc(Cl)cc2)cc1C(=O)NCCC1CCN(CCCCCNC(=O)/C=C/c2ccc(Cl)c(Cl)c2)CC1`, for which the inhibition is -0.57%.

Take `CC1=C(C(=O)Nc2cc3cn[nH]c3cc2F)C(c2ccc(Cl)c(NS(C)(=O)=O)c2)CC(=O)N1` (stereo not given): the inhibition was -2.07%.

Turning to `CCOC(=O)c1ccc(NC(=O)Nc2ccc(-c3ccc(-c4nc5ccccc5[nH]4)cc3)cc2)cc1`, the inhibition was 3.64%.

With `CCNc1c2ccc(Cl)cc2nc2ccc(OC)cc12`, the inhibition is 2.46%.

Consider `Cc1cc(=NN=Cc2ccccc2Cl)c2cc(F)ccc2[nH]1`, for which the inhibition came to 3.99%.

For `OCCN1CCN(Cc2ccc(-c3ccc(-c4nc5ccccc5[nH]4)cc3)cc2)CC1`, the inhibition is 12.1%.

`CCOc1cc(C(C)C)ccc1C1CCN(CCCCNC(=O)c2ccc(NC(=O)c3ccc(Cl)cc3)cc2)CC1`: the inhibition came to 3.78%.

On to `CCCCCCCN1CC[C@@H](CCCc2ccnc3ccc(OCCN4CCOCC4)cc23)[C@@H](CC)C1`, for which the inhibition amounted to 10.6%.

Turning to `COc1cccc(C(=O)NCCOc2ccccc2)c1Oc1ccccc1`, the inhibition was 5.14%.

With `Nc1nc(N)c2cc(Cc3ccccc3Cl)cnc2n1`, the inhibition is -0.18%.

As to `O=[N+]([O-])c1cccc(-n2nc(NCc3ccc(Cl)cc3)nc2-c2ccc(F)c(C(F)(F)F)c2)c1`, the inhibition was determined as 1.19%.

In the case of `CC(=O)Nc1ccc(C(=O)Nc2cccc(-c3ccc(-c4nc5cc(C(F)(F)F)ccc5[nH]4)cc3)c2)cn1`, the inhibition turned out to be 2.59%.

Turning to `O=C(NC(=S)NCc1ccncc1)c1ccccc1`, the inhibition is 2.06%.

In the case of `Cc1cccc2nc(-c3ccc(-c4ccc(C(=O)NCCN5CCCC5)cc4)s3)[nH]c12`, the inhibition was found to be 1.13%.

Turning to `O=S1(=O)C=C(c2ccccc2)CC1`, the inhibition came to 1.23%.

For the compound `CN(c1ccc(NC(=O)Nc2cc(C(C)(C)C)on2)cc1)c1ccnc(NCCN2CCOCC2)n1`, the inhibition was 32.3%.

Turning to `CN1CCCC1CCCOC(=O)c1ccc(N)cc1` (stereo not given), the inhibition amounted to 3.24%.

For the compound `NC(=O)c1sc(-n2cnc3ccc(C(=O)NCCN4CCOCC4)cc32)cc1OCc1ccccc1C(F)(F)F`, the inhibition came to 0.72%.

`O=C(CC1CCCC1)N(Cc1ccc(-c2ccc(CNC3Cc4ccccc4C3)cc2)cc1)CC1CCCCN1` (stereo not given): the inhibition turned out to be 38.3%.

Take `O=C(Nc1ccc(N2CCN(Cc3ccccc3Cl)CC2)cc1)c1ccc([N+](=O)[O-])o1`: the inhibition is 71.5%.

As to `CCN(CC)CCNC(=O)/C(=C/C=C/c1cc2cc(Cl)c(Cl)cc2[nH]1)OC`, the inhibition was determined as 2.44%.

Take `O=C(Nc1cccc(-c2ccc(CN3CCCC3)cc2)c1)c1ccc(F)cc1`: the inhibition is -0.73%.

For `Cc1ccc(NC(=O)NC2CCN(c3ccnc4ccccc34)C2)cc1` (stereo not given), the inhibition was determined as 5.83%.

Consider `CCCCCN1CCCC1CNS(=O)(=O)c1cccc(C(=O)Nc2cccc(C(F)(F)F)c2)c1` (stereo not given), for which the inhibition amounted to 6.45%.

As for `COc1cccc(NC(=O)NC2CCN(c3ccnc(Nc4ccc(F)cc4)n3)C2)c1` (stereo not given), the inhibition came out at 0.39%.

In the case of `CC(C)Cc1cnc2nc(N)nc(N)c2c1`, the inhibition worked out at 1.42%.

In the case of `CN1CCCN(Cc2cccc(-c3cccc(NS(=O)(=O)c4cccc5cccnc45)c3)c2)CC1`, the inhibition was found to be 10.4%.

Turning to `CCOC(=O)NC1=NC(=N)N(OCCCOc2cc(Cl)c(Cl)cc2Cl)C(C)(C)N1`, the inhibition is -0.21%.

`COc1cc(C2NCC3(CCOCC3)c3cc4c(cc32)OCCO4)cc(OC)c1OC` (stereo not given): the inhibition stood at 10.2%.

As for `COc1ccc(NC(=O)c2ccc3[nH]c(-c4ccc(Cl)cc4)cc3c2)cc1OCCN(C)C`, the inhibition came to 2.93%.

As to `CCCn1cc2c(ccc3nc(N)nc(N)c32)n1`, the inhibition amounted to 0.63%.

With `COc1c(C)cc(I)cc1CNCCCNc1cc(=O)c2ccccc2[nH]1`, the inhibition came to 0.43%.

For the compound `O=c1cc(NCCCN(Cc2ccccc2)Cc2ccccc2)[nH]c2ccccc12`, the inhibition was found to be 0.48%.

With `NS(=O)(=O)CCc1cccc(Nc2nccc(-c3c(-c4cccc(NC(=O)c5c(F)cccc5F)c4)nn4ccccc34)n2)c1`, the inhibition turned out to be 4.25%.

The target in the next experiment is Hexose transporter 1 (Plasmodium falciparum) (UniProt O97467). The experiment can be described thus: ST_JUDE_LEISH: Cytotoxicity at 2uM final concentration against transgenic Leishmania Mexicana promastigotes LmPfHT that are glucose transport deficient and complemented with the Plasmodium falciparum hexose transporter. Activity is measured by DNA content using SYBR green in vitro. In kind it is functional.
For `COc1ccc(CCN(C)CCOc2ccc(NC(=O)c3cccc4c(=O)c5cc(SC)ccc5[nH]c34)cc2)cc1OC`, the inhibition came out at 8.61%.

`COc1ccc(NC(=O)Nc2ccc(C)c(-c3ccc(C(=O)Nc4ccncc4)cc3)c2)cc1`: the inhibition was 1.45%.

`CCCC(=O)Nc1ccc(OCCCCN(Cc2ccccc2C(F)(F)F)c2ccc(C(F)(F)F)c(C#N)c2)cc1`: the inhibition amounted to 5.86%.

As for `Cc1c(CNCCCNc2cc(=O)c3ccccc3[nH]2)sc(C(F)=C(F)F)c1Br`, the inhibition was determined as 5.03%.

With `CS(=O)(=O)NCCCNCc1ccc(-c2cccc(-c3nc4cc(C(F)(F)F)ccc4[nH]3)c2)cc1`, the inhibition is 3.56%.

Take `CCCN1CCN(CCCCNc2c3ccccc3nc3ccccc23)CC1`: the inhibition worked out at 73.8%.

As for `Cc1oc(-c2ccc(Cl)cc2)cc1C(=O)NCCC1CCN(CCCCCNC(=O)/C=C/c2ccc(Cl)c(Cl)c2)CC1`, the inhibition was -1.53%.

`CC1=C(C(=O)Nc2cc3cn[nH]c3cc2F)C(c2ccc(Cl)c(NS(C)(=O)=O)c2)CC(=O)N1` (stereo not given): the inhibition was -0.1%.

With `CCOC(=O)c1ccc(NC(=O)Nc2ccc(-c3ccc(-c4nc5ccccc5[nH]4)cc3)cc2)cc1`, the inhibition amounted to 3.36%.

Consider `CCNc1c2ccc(Cl)cc2nc2ccc(OC)cc12`, for which the inhibition is 4.37%.

Regarding `Cc1cc(=NN=Cc2ccccc2Cl)c2cc(F)ccc2[nH]1`, the inhibition was found to be 2.95%.

Regarding `OCCN1CCN(Cc2ccc(-c3ccc(-c4nc5ccccc5[nH]4)cc3)cc2)CC1`, the inhibition was 9.51%.

As for `CCOc1cc(C(C)C)ccc1C1CCN(CCCCNC(=O)c2ccc(NC(=O)c3ccc(Cl)cc3)cc2)CC1`, the inhibition came out at 4.23%.

As to `CCCCCCCN1CC[C@@H](CCCc2ccnc3ccc(OCCN4CCOCC4)cc23)[C@@H](CC)C1`, the inhibition came to 7.56%.

Consider `COc1cccc(C(=O)NCCOc2ccccc2)c1Oc1ccccc1`, for which the inhibition was 5.7%.

In the case of `Nc1nc(N)c2cc(Cc3ccccc3Cl)cnc2n1`, the inhibition was determined as 2.28%.

Turning to `O=[N+]([O-])c1cccc(-n2nc(NCc3ccc(Cl)cc3)nc2-c2ccc(F)c(C(F)(F)F)c2)c1`, the inhibition is 2.33%.

On to `CC(=O)Nc1ccc(C(=O)Nc2cccc(-c3ccc(-c4nc5cc(C(F)(F)F)ccc5[nH]4)cc3)c2)cn1`, for which the inhibition is -0.8%.

For the compound `O=C(NC(=S)NCc1ccncc1)c1ccccc1`, the inhibition was -1.93%.

`Cc1cccc2nc(-c3ccc(-c4ccc(C(=O)NCCN5CCCC5)cc4)s3)[nH]c12`: the inhibition was determined as 0.54%.

On to `O=S1(=O)C=C(c2ccccc2)CC1`, for which the inhibition was 1.28%.

For the compound `CN(c1ccc(NC(=O)Nc2cc(C(C)(C)C)on2)cc1)c1ccnc(NCCN2CCOCC2)n1`, the inhibition is 57.4%.

As to `CN1CCCC1CCCOC(=O)c1ccc(N)cc1` (stereo not given), the inhibition came out at 3.07%.

As to `NC(=O)c1sc(-n2cnc3ccc(C(=O)NCCN4CCOCC4)cc32)cc1OCc1ccccc1C(F)(F)F`, the inhibition is -0.6%.

Regarding `O=C(CC1CCCC1)N(Cc1ccc(-c2ccc(CNC3Cc4ccccc4C3)cc2)cc1)CC1CCCCN1` (stereo not given), the inhibition amounted to 4.62%.

`O=C(Nc1ccc(N2CCN(Cc3ccccc3Cl)CC2)cc1)c1ccc([N+](=O)[O-])o1`: the inhibition was found to be 51.2%.

As for `CCN(CC)CCNC(=O)/C(=C/C=C/c1cc2cc(Cl)c(Cl)cc2[nH]1)OC`, the inhibition is -0.18%.

As for `O=C(Nc1cccc(-c2ccc(CN3CCCC3)cc2)c1)c1ccc(F)cc1`, the inhibition amounted to 0.3%.

For `Cc1ccc(NC(=O)NC2CCN(c3ccnc4ccccc34)C2)cc1` (stereo not given), the inhibition worked out at 5.57%.

For the compound `CCCCCN1CCCC1CNS(=O)(=O)c1cccc(C(=O)Nc2cccc(C(F)(F)F)c2)c1` (stereo not given), the inhibition worked out at 6.76%.

Consider `COc1cccc(NC(=O)NC2CCN(c3ccnc(Nc4ccc(F)cc4)n3)C2)c1` (stereo not given), for which the inhibition was 6.07%.

As for `CC(C)Cc1cnc2nc(N)nc(N)c2c1`, the inhibition came out at 2.76%.

`CN1CCCN(Cc2cccc(-c3cccc(NS(=O)(=O)c4cccc5cccnc45)c3)c2)CC1`: the inhibition stood at 10.8%.

Turning to `CCOC(=O)NC1=NC(=N)N(OCCCOc2cc(Cl)c(Cl)cc2Cl)C(C)(C)N1`, the inhibition was -0.15%.

Consider `COc1cc(C2NCC3(CCOCC3)c3cc4c(cc32)OCCO4)cc(OC)c1OC` (stereo not given), for which the inhibition came to 6.69%.

For the compound `COc1ccc(NC(=O)c2ccc3[nH]c(-c4ccc(Cl)cc4)cc3c2)cc1OCCN(C)C`, the inhibition was 1.88%.

Turning to `CCCn1cc2c(ccc3nc(N)nc(N)c32)n1`, the inhibition was 0.8%.

As for `COc1c(C)cc(I)cc1CNCCCNc1cc(=O)c2ccccc2[nH]1`, the inhibition is -0.66%.

As for `O=c1cc(NCCCN(Cc2ccccc2)Cc2ccccc2)[nH]c2ccccc12`, the inhibition amounted to 4%.

Regarding `NS(=O)(=O)CCc1cccc(Nc2nccc(-c3c(-c4cccc(NC(=O)c5c(F)cccc5F)c4)nn4ccccc34)n2)c1`, the inhibition is 8.18%.

Values taken from ChEMBL document CHEMBL3433997, “St. Jude Leishmania screening dataset” (2016).
